Assay outcomes: PubChem, National Center for Advancing Translational Sciences (NCATS)
Pf Dd2 growth – qHTS Primary assay for Inhibitors of Plasmodium falciparum Dd2 growth in vitro. P. falciparum Dd2 growth, SYBR Green, 72 h. Potency, µM (top dose mostly 28.9 µM), for inactives: top-dose activity, negative = inhibition, most hits filed as inhibitors. 120,000 tested, 4.3% active; active = well fitted inhibition curve with a large enough effect;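 note: plate controls were DMSO vehicle for no effect and reference drug for full effect; nearly all actives have a fitted effect of over 65% in size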
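Infected erythrocytes (Dd2, 0.3% parasitemia, 2.5% hematocrit final) are added to compound in RPMI-1640/Albumax II medium, grown 72 h at 37C in low oxygen, then lysed with saponin/Triton-X containing SYBR Green and read by fluorescence.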
* hit, by the source's call; i = inactive; [ ] = remark or other dose. Shown is part of a subset that was picked to be rich in hits. Potency is the fitted concentration of half-maximal effect.

SMILES	Pf Dd2 growth
CC1=C(C(=O)Nc2ccc(C)cc2)C(c2ccc(Cl)cc2)n2nnnc2N1 (stereo not given)	-27%
O=C(c1ccc(Cl)cc1)N1CC2(CCN(C3CCCCC3)CC2)Cc2ccccc21	7.1µM*
Cc1noc(-c2cn(C3CCCN(C(=O)c4ccc(OC(F)(F)F)cc4)C3)nn2)n1 (stereo not given)	i
Cc1ccc(N2CCC(NC(=O)Cc3cccs3)C2=O)cc1C (stereo not given)	-13%
CCOCCCNCc1ccc(-c2ccccc2)o1	11µM*
CCN(CC)C(=O)CC[C@@H]1CNC(=O)[C@@H]2C[C@H](NC(=O)c3ccc(N(C)C)cc3)CN12	-4%[44.1 µM]
O=C1CC(c2ccccc2)N(C(=O)CNC(=O)C2CCOCC2)CCCCCCN1 (stereo not given)	34%
O=C(c1ccc2ncccc2c1)N1CCC2(CC1)Nc1ccccc1NC2=O	8%
O=C(C1CCCC1)N1CCc2nc(-c3ccccc3)nc(-c3ccc(Cl)cc3)c2C1	4µM*
CN(Cc1cccnc1)C1CCCc2ccccc21 (stereo not given)	5µM*
CN1C(=O)[C@@H]2C[C@@H](CN2Cc2ccccc2)Oc2ccccc21	i
CCOC(=O)Cn1c(C2CC(=O)N(c3ccc(C)cc3)C2)nc2ccccc21 (stereo not given)	37%
CC(C)C(=O)Nc1ccc2nc(SCC(=O)N3CCOCC3)sc2c1	5%
Cc1cccc(-c2noc([C@@H]3Cc4nc[nH]c4CN3C(=O)c3ccc(F)cc3)n2)c1	i
COc1ccc(C(=O)N2CC(Oc3ccccc3-c3nc(-c4ccccc4)no3)C2)cc1	0.89µM*
COc1ccccc1-c1ncc2c(n1)OCCN(Cc1ccc(F)cc1F)C2=O	i
Cc1cnc(CC2CCCN(C(=O)c3cccnc3)C2)n1Cc1ccc(F)cc1 (stereo not given)	i
Cc1ccccc1C(=O)Nc1ccc2nc(N3CCCCC3)cc(C)c2c1	i
Cn1cccc1C(=O)N1C[C@@H](NC(=O)NC2CCCCC2)C[C@H]1C(=O)N[C@H](Cc1c[nH]c2ccccc12)C(N)=O	i
Cc1ccc(NC(=O)CC2CCOCC2)cc1C	8%
Cn1cc(CN[C@H]2[C@H](O)[C@H](O)C[C@@H]2c2ccc(N3CCOCC3)nc2)cn1	34%[44.1 µM]
C[C@H](O)c1onc(-c2ccc(F)cc2)c1C(=O)N1CCCCC1	-11%[44.1 µM]
CCNC(=O)O[C@@H]1CC[C@]2(C)C(CC[C@@H](O)[C@H]2CC(=O)NCc2ccc(F)cc2)[C@]1(C)CO (stereo not given in full)	-5%
CC1CCCN(C(=O)Cn2ccn3nc(-c4ccc(F)cc4)c(CO)c3c2=O)C1 (stereo not given)	i
CN1C[C@H](O)C[C@H]1c1nnc2n1CCN(C(=O)CN1CCCCCC1)CC2	19%
SMILES	Pf Dd2 growth
O=C1Nc2ccccc2CC12CCCN2Cc1cccnc1 (stereo not given)	-9%[44.1 µM]
COc1ccc(N2CCN(C(=O)CN3C(=O)NC4(CCC(C)CC4)C3=O)CC2)cc1 (stereo not given)	1%
O=C(NCCN1CCCCC1)C1(CCO)CC12CCOCC2 (stereo not given)	16%
COCC1CN(C)CC12CCN(Cc1cc(Br)ccc1F)CC2 (stereo not given)	3.5µM*
Cc1ccc(NC(=O)c2ccc3c(c2)N(C)C2CCCCN2C3=O)cc1F (stereo not given)	-19%
CCCN(c1ccccc1CC)S(=O)(=O)c1ccc2c(c1)CC(C)N2C(=O)C1CC1 (stereo not given)	8.9µM*
O=C1Nc2ccc(-c3ccc4c(c3)OCO4)cc2C(=O)N2CCN(C(=O)C3CCCC3)C[C@@H]12	i
Cc1ccc(CNC(=O)CCc2cn(Cc3ccc(C)cc3)c3ccccc23)cc1	-22%
CCSc1nc(-c2ccccc2F)nc2c1Cc1c(CO)cnc(C)c1O2	10%
Cc1sc2ccn(C)c(=O)c2c1C(=O)N1CCN(c2ccc(Cl)cc2)CC1	-22%
COc1ccc(C2Cn3nnc(C(=O)NCc4ccc(SC)cc4)c3CO2)cc1 (stereo not given)	2%
CCOC(=O)c1cc(-c2ccc(OC)cc2)n(CCC(=O)NCc2ccccc2OC)c1C	7.9µM*
O=C1CC(c2ccccc2)N(C(=O)C2CCCC2)CCCCCCN1 (stereo not given)	-8%
COCCCN1CC2(CCN(CC(=O)N3CCNCC3)CC2)CC1=O	4%
c1cc(OC2CCCCC2)ncc1-c1noc([C@@H]2CCCN2C2CCOCC2)n1	11µM*
COc1ccc(C(=O)NCCn2cccc2-c2nc(-c3ccccc3)no2)cc1	i
O=C(NC1CCN(Cc2ccccc2)CC1)c1ccc(Cn2c(=O)c3ccccc3n(Cc3ccccc3)c2=O)cc1	-15%
CCNC(=O)N(C1CC1)C1CCOC2(CCN(C(=O)CCc3ccc(OC)cc3)CC2)C1 (stereo not given)	13%
COc1ccc(C(=O)N2CCCn3nc(C)c(-c4ccccc4-c4ccccc4)c32)cc1	10µM*
CCc1c(C)c(C#N)c2nc3ccccc3n2c1Nc1cccc(C(F)(F)F)c1	2.2µM*
COC(=O)c1ccc(NC(=O)C(=O)NCC(c2cccnc2)N2CCN(c3ccccc3)CC2)cc1 (stereo not given)	-10%
CCOC(=O)c1cc(-c2ccccc2)n(CCC(=O)NCCc2ccc(OC)c(OC)c2)c1C	-8%
O=C1CC(c2ccccc2)N(Cc2ccncc2)CCCN(C(=O)c2ccc3ncccc3c2)CCN1 (stereo not given)	6.3µM*
O=C(Nc1ccc(-c2nnc3n2CCCC3)cc1)c1cc(C2CC2)[nH]n1	i
O=C(c1nc2sccn2c1Br)N1CCOCC1	12%[44.1 µM]
SMILES	Pf Dd2 growth
COc1ccc(-c2ccc3c(c2)C(=O)N2CCN(C(=O)C4CCCCC4)C[C@@H]2C(=O)N3)cc1	i
C[S+](=O)([O-])N1CCC(Cn2ccc3c(N4CCOCC4)nc(-c4cccc5[nH]ccc45)cc32)CC1	-14%
O=C(Nc1cccc(C(F)(F)F)c1)c1cnn(-c2cccc(F)c2)c1C1CCNCC1	11µM*
CS(=O)(=O)N1CCC(Oc2ccc(C(=O)NCCc3cnccn3)cc2Cl)CC1	-12%
O=C1CCCN1CCN1CCOc2c(O)cc(-c3csc4ccccc34)cc2C1	11µM*
COc1ccc(NC(=O)COc2cccc(-c3nnc4n3CCCC4)c2)cc1OC	7.9µM*
Cc1cc(C)cc(NC(=O)CN2C(=O)CSc3ccc(S(=O)(=O)N4CCCC4)cc32)c1	-12%
COc1cccc(CNC(=O)Cn2c(C)cc3nc4n(c(=O)c32)CCCCC4)c1	i
CC1CCN(C(=O)Cn2cc(SCC(=O)Nc3ccccc3)c3ccccc32)CC1	-21%
COc1cccc(NC(=O)N2CCc3nc4cc(-c5ccccc5Cl)[nH]n4c(=O)c3C2)c1	-9%[5.79 µM]
CC(C)(C)CN1CCNC(=O)C1CC(=O)O (stereo not given)	0%
O=C(CC1=CCCCC1)N1CCC2(CC1)CN(c1ccncn1)CC2CO (stereo not given)	i
Cc1c(C(=O)Nc2ccc(F)c(Cl)c2)oc2ccc(S(=O)(=O)N(C)C3CCCCC3)cc12	-26%
CCCCn1cc(S(=O)(=O)c2cc(C)ccc2C)c(=O)c2cc(F)c(F)cc21	-11%
Cn1cc(C(=O)N2CC[C@@](C)(O)[C@@H](O)C2)c2ccccc21	-3%
COc1ccc(OC)c(NC(=O)c2nnn3c2COC(c2ccc(Cl)cc2)C3)c1 (stereo not given)	-14%
COc1ccc(NC(=O)C2(C)CCCc3cnc(Nc4cccnc4)nc32)cc1 (stereo not given)	i
COc1cc2c(cc1OC)C(C[C@H]1CN(C(=O)Cc3cccs3)CC[C@H]1CC(=O)O)=NCC2	-12%
O=C(C1CCN(S(=O)(=O)c2ccc(Br)s2)CC1)N1CCN(c2ccc(F)cc2)CC1	-8%
COCCCNc1nc(-c2c(C)noc2C)cc2cc(CN(C)C)oc12	i
O=c1cc(-c2cccnc2)nc(-c2ccc(CN3CC[C@@H](O)C3)cc2)[nH]1	-28%
